Test results: PubChem BioAssay AID1159580 (chemical genetic matrix, 2015)
In all, about 5,500 compounds went through this assay and about 2,000 (36%) were called active. Not shown: some 18% with an inconclusive outcome. No stated cut-off is given here; in the data, active means normalized growth mostly below about 0.91 (no sharp cut-off); inconclusive means no clear call, values can overlap the other calls; inactive means mostly above about 0.92. The list shows a part of the results.

Experiment: chemical genetic growth profiling, strain panel (AID 1159580);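 further: tested at 20 µM; growth read once vehicle control cultures reached saturation at 30 °C; 1 = growth at the plate median or of vehicle wells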
Settings: growth OD

Measured: normalized growth

O=C(O)c1ccccc1C(=O)Nc1ccc(S(=O)(=O)Nc2nccs2)cc1
inactive: S. cerevisiae deletion strains, locus YJR066W, strain TOR1, stronger effect = lower value 0.983 | S. cerevisiae deletion strains, locus YJR075W, strain HOC1, stronger effect = lower value 1.02 | S. cerevisiae deletion strains, locus YKL009W, strain mrt4, stronger effect = lower value 1.03 | S. cerevisiae deletion strains, locus YKL068W, stronger effect = lower value 0.987 | S. cerevisiae deletion strains, locus YKL085W, strain MDH1 (second series), stronger effect = lower value 0.984 | S. cerevisiae deletion strains, locus YKL085W, strain MDH1, stronger effect = lower value 0.984 | S. cerevisiae deletion strains, locus YKL160W, strain elf1, stronger effect = lower value 0.972 | S. cerevisiae deletion strains, locus YKL190W, strain CNB1, stronger effect = lower value 1 | S. cerevisiae deletion strains, locus YKR001C, strain vps1, stronger effect = lower value 1 | S. cerevisiae deletion strains, locus YKR026C, strain gcn3, stronger effect = lower value 0.981 | S. cerevisiae deletion strains, locus YKR091W, strain srl3, stronger effect = lower value 0.984 | S. cerevisiae deletion strains, locus YLL001W, strain dnm1, stronger effect = lower value 0.966 | S. cerevisiae deletion strains, locus YLL026W, stronger effect = lower value 0.988 | S. cerevisiae deletion strains, locus YLL041C, strain sdh2, stronger effect = lower value 0.969 | S. cerevisiae deletion strains, locus YLR027C, strain aat2, stronger effect = lower value 0.982 | S. cerevisiae deletion strains, locus YLR039C, strain RIC1, stronger effect = lower value 1 | S. cerevisiae deletion strains, locus YLR058C, strain SHM2, stronger effect = lower value 1.01 | S. cerevisiae deletion strains, locus YLR102C, strain apc9, stronger effect = lower value 0.99 | S. cerevisiae deletion strains, locus YLR113W, strain HOG1, stronger effect = lower value 1 | S. cerevisiae deletion strains, locus YLR221C, strain rsa3, stronger effect = lower value 0.95 | S. cerevisiae deletion strains, locus YLR258W, strain gsy2, stronger effect = lower value 0.986 | S. cerevisiae deletion strains, locus YLR262C, strain YPT6 (second series), stronger effect = lower value 1 | S. cerevisiae deletion strains, locus YLR262C, strain YPT6, stronger effect = lower value 1.03 | S. cerevisiae deletion strains, locus YLR268W, strain sec22, stronger effect = lower value 0.998 | S. cerevisiae deletion strains, locus YLR320W, strain mms22, stronger effect = lower value 0.976 | S. cerevisiae deletion strains, locus YLR330W, strain CHS5, stronger effect = lower value 1 | S. cerevisiae deletion strains, locus YLR342W, strain FKS1 (second series), stronger effect = lower value 0.994 | S. cerevisiae deletion strains, locus YLR342W, strain FKS1, stronger effect = lower value 0.99 | S. cerevisiae deletion strains, locus YLR357W, strain rsc2, stronger effect = lower value 0.975 | S. cerevisiae deletion strains, locus YLR370C, strain arc18, stronger effect = lower value 0.959 | S. cerevisiae deletion strains, locus YLR371W, strain rom2, stronger effect = lower value 0.998 | S. cerevisiae deletion strains, locus YLR384C, strain iki3, stronger effect = lower value 0.976 | S. cerevisiae deletion strains, locus YLR418C, strain cdc73, stronger effect = lower value 0.992 | S. cerevisiae deletion strains, locus YML016C, strain PPZ1, stronger effect = lower value 0.995 | S. cerevisiae deletion strains, locus YML032C, strain rad52, stronger effect = lower value 0.994 | S. cerevisiae deletion strains, locus YML120C, strain ndi1, stronger effect = lower value 0.969 | S. cerevisiae deletion strains, locus YML124C, strain tub3, stronger effect = lower value 0.992 | S. cerevisiae deletion strains, locus YMR058W, strain fet3, stronger effect = lower value 0.98 | S. cerevisiae deletion strains, locus YMR078C, strain ctf18, stronger effect = lower value 0.99 | S. cerevisiae deletion strains, locus YMR125W, strain sto1, stronger effect = lower value 0.96 | S. cerevisiae deletion strains, locus YMR129W, stronger effect = lower value 0.989 | S. cerevisiae deletion strains, locus YMR205C, strain PFK2, stronger effect = lower value 0.965 | S. cerevisiae deletion strains, locus YMR223W, strain ubp8, stronger effect = lower value 0.998 | S. cerevisiae deletion strains, locus YMR231W, strain pep5, stronger effect = lower value 0.974 | S. cerevisiae deletion strains, locus YMR307W, strain GAS1, stronger effect = lower value 0.973 | S. cerevisiae deletion strains, locus YNL067W, strain RPL9B, stronger effect = lower value 1.01 | S. cerevisiae deletion strains, locus YNL071W, strain lat1, stronger effect = lower value 0.987 | S. cerevisiae deletion strains, locus YNL128W, strain TEP1, stronger effect = lower value 1.02 | S. cerevisiae deletion strains, locus YNL183C, strain NPR1, stronger effect = lower value 0.975 | S. cerevisiae deletion strains, locus YNL209W, strain ssb2, stronger effect = lower value 0.989 | S. cerevisiae deletion strains, locus YNL233W, strain BNI4, stronger effect = lower value 1.01 | S. cerevisiae deletion strains, locus YNL248C, strain rpa49, stronger effect = lower value 0.97 | S. cerevisiae deletion strains, locus YNL250W, strain rad50, stronger effect = lower value 1 | S. cerevisiae deletion strains, locus YNL271C, strain bni1, stronger effect = lower value 0.982 | S. cerevisiae deletion strains, locus YNL298W, strain CLA4, stronger effect = lower value 0.995 | S. cerevisiae deletion strains, locus YNL307C, strain MCK1, stronger effect = lower value 1 | S. cerevisiae deletion strains, locus YNL322C, strain KRE1 (second series), stronger effect = lower value 0.945 | S. cerevisiae deletion strains, locus YNL322C, strain KRE1, stronger effect = lower value 1.01 | S. cerevisiae deletion strains, locus YNR049C, strain mso1, stronger effect = lower value 0.976 | S. cerevisiae deletion strains, locus YNR052C, strain pop2, stronger effect = lower value 0.994 | S. cerevisiae deletion strains, locus YOL006C, strain TOP1, stronger effect = lower value 1.02 | S. cerevisiae deletion strains, locus YOL012C, strain htz1 0.647 | S. cerevisiae deletion strains, locus YOL147C, strain pex11, stronger effect = lower value 0.987 | S. cerevisiae deletion strains, locus YOR001W, strain rrp6, stronger effect = lower value 0.999 | S. cerevisiae deletion strains, locus YOR061W, strain CKA2, stronger effect = lower value 1 | S. cerevisiae deletion strains, locus YOR069W, strain VPS5, stronger effect = lower value 1 | S. cerevisiae deletion strains, locus YOR070C, strain gyp1, stronger effect = lower value 0.976 | S. cerevisiae deletion strains, locus YOR080W, strain dia2, stronger effect = lower value 0.973 | S. cerevisiae deletion strains, locus YOR083W, strain WHI5, stronger effect = lower value 0.983 | S. cerevisiae deletion strains, locus YOR106W, strain vam3, stronger effect = lower value 0.972 | S. cerevisiae deletion strains, locus YOR136W, strain idh2, stronger effect = lower value 1 | S. cerevisiae deletion strains, locus YOR144C, strain elg1, stronger effect = lower value 0.993 | S. cerevisiae deletion strains, locus YOR184W, strain ser1, stronger effect = lower value 1 | S. cerevisiae deletion strains, locus YOR231W, strain MKK1, stronger effect = lower value 1.04 | S. cerevisiae deletion strains, locus YOR265W, strain rbl2, stronger effect = lower value 0.99 | S. cerevisiae deletion strains, locus YOR270C, strain vph1, stronger effect = lower value 0.983 | S. cerevisiae deletion strains, locus YOR290C, strain snf2, stronger effect = lower value 0.959 | S. cerevisiae deletion strains, locus YOR316C, strain cot1, stronger effect = lower value 1.01 | S. cerevisiae deletion strains, locus YPL051W, strain arl3, stronger effect = lower value 1 | S. cerevisiae deletion strains, locus YPL078C, strain atp4, stronger effect = lower value 0.983 | S. cerevisiae deletion strains, locus YPL106C, strain sse1, stronger effect = lower value 0.936 | S. cerevisiae deletion strains, locus YPL240C, strain hsp82, stronger effect = lower value 0.979 | S. cerevisiae deletion strains, locus YPL241C, strain CIN2, stronger effect = lower value 0.999 | S. cerevisiae deletion strains, locus YPL256C, strain CLN2, stronger effect = lower value 1.02 | S. cerevisiae deletion strains, locus YPR119W, strain clb2, stronger effect = lower value 0.99 | S. cerevisiae deletion strains, locus YPR141C, strain kar3, stronger effect = lower value 0.984 | S. cerevisiae deletion strains, locus YPR163C, strain tif3, stronger effect = lower value 0.993 | S. cerevisiae deletion strains, locus YPR167C, strain met16, stronger effect = lower value 0.997 | S. cerevisiae deletion strains, strain wtn01, stronger effect = lower value 0.995 | S. cerevisiae strains, strain wild type, stronger effect = lower value 1
